In PubChem BioAssay (NCI):
About 83,000 compounds went through this panel and 20% of them were active in at least one assay; those are over-represented in the sample as a whole.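 Interpretation: 100, growth as untreated; towards 0, rising growth inhibition; 0, no net growth; 0 to -100, cell death. Compounds scoring below 10 were considered active.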 Activity calls are given as the source filed them.

tested on: MDA-MB-231 breast; experiment: NCI-60 one-dose screen, 48 h (100 = growth as untreated, 0 = no growth, -100 = all killed); settings: 10 µM unless noted

Q: How did the growth turn out when `Cc1[nH]ccc2cc3nc4ccccc4c3cc12` was run?
A: 26.3% (inactive)

Q: With `NS(=O)(=O)c1ccc(-n2ncc3c(N/N=C/c4ccccc4)ncnc32)cc1` as the compound, how does the growth read?
A: 101% (inactive)

Q: How did the growth turn out when `O=C(C(=O)c1cc(Br)ccc1O)c1cc(Br)ccc1O` was run?
A: 64.8% (inactive)

Q: `COc1ccc(-c2cnc(SCC(=O)Nc3ccc(-c4nc5ccccc5s4)cc3)n2-c2ccc(OC)cc2)cc1` was tested. Which growth did it give?
A: 111% (inactive)

Q: With `N#CSCC1CC(O)(c2ccccc2)C(c2ccccc2)C(c2ccc(Cl)cc2)O1` (stereo not given) as the compound, how does the growth read?
A: -52.2% (active)

Q: For `OCc1n(Cc2ccc3ccccc3c2)cc[n+]1Cc1ccc2ccccc2c1`, which growth is on record?
A: 51.4% (inactive)

Q: `c1ccc(-c2nc(Nc3nccnn3)c3ccccc3n2)cc1` was tested. Which growth did it give?
A: 91.8% (inactive)

Q: How did the growth turn out when `CCOC(=O)/C=C1/SC(=Nc2ccc(C#N)cc2)N(Cc2ccco2)C1=O` was run?
A: 57% (inactive)

Q: For `Cc1cnc2nc(-c3ccc(N(C)C)cc3)cn2c1`, which growth is on record?
A: 107% (inactive)

Q: How did the growth turn out when `COc1ccc2c(c1)c(CC(=O)[Se]C)c(C)n2C(=O)c1ccc(Cl)cc1` was run?
A: 44.4% (inactive)

Q: `COc1cc(/C=C/C(=O)C(C(=O)/C=C/c2ccc(OC(=O)CCNc3nnc(C)s3)c(OC)c2)C(=O)CCNc2nnc(C)s2)ccc1OC(=O)CCNc1nnc(C)s1` was tested. Which growth did it give?
A: -4.77% (active)

Q: How did the growth turn out when `O=C1C2C(C(=O)N1CC[Se][Se]CCN1C(=O)C3C(C1=O)[C@H]1C=C[C@@H]3C1)[C@H]1C=C[C@@H]2C1` (stereo not given in full) was run?
A: -33.8% (active)

Q: For `COc1ccc(OC)c(CCn2cncc2-c2c[nH]c3cc(Br)ccc23)c1`, which growth is on record?
A: 48.7% (inactive)

Q: `CN(C)c1ncnc2c1ncn2C1CCCCO1` (stereo not given) was tested. Which growth did it give?
A: 106% (inactive)

Q: For `COc1ccc2c(c1)sc1nc(-c3ccc(Br)cc3)cn12`, which growth is on record?
A: 89.6% (inactive)

Q: With `O=C(Nc1ccccc1OC(=O)c1ccccc1)c1ccccc1` as the compound, how does the growth read?
A: 56.1% (inactive)

Q: `Cc1csc(C#Cc2cncc(O)c2)n1` was tested. Which growth did it give?
A: 107% (inactive)

Q: Which growth does the source give for `COc1ccc2nc(NC(=O)CN3CCn4c(nnc4C(F)(F)F)C3)sc2c1` here?
A: 96.6% (inactive)

Q: With `CCOC(=O)C(Br)=P(c1ccccc1)(c1ccccc1)c1ccccc1` as the compound, how does the growth read?
A: 92.6% (inactive)

Q: Which growth does the source give for `C=CCN(/C=C/CN(CC=C)CC=C)CC=C` here?
A: 90.4% (inactive)

Q: How did the growth turn out when `O=C1NC(=S)S/C1=C\c1cc(Br)ccc1O` was run?
A: 96.7% (inactive)

Q: With `COc1ccc(C(=O)/C=C/c2cccc(Nc3ccnc4cc(Cl)ccc34)c2)cc1` as the compound, how does the growth read?
A: 13.7% (inactive)

Q: For `CCCCCCCCCCOC(C)=O`, which growth is on record?
A: 107% (inactive)

Q: For `O=C1C(=O)c2c(nc3ccc(Cl)cn23)-c2ccccc21`, which growth is on record?
A: -59% (active)

Q: `CC(=O)OCC(=O)[C@@]1(O)CC[C@H]2[C@@H]3CCC4=CC(=O)CC[C@]4(C)[C@@]3(F)[C@@H](O)C[C@@]21C` was tested. Which growth did it give?
A: 103% (inactive)

Q: How did the growth turn out when `CCc1nn2c(-c3ccc(Cl)cc3C)c(-c3cc(OC)c(OC)c(OC)c3)nc2s1` was run?
A: 73.8% (inactive)

Q: For `COc1cc(/C=C/C(=O)C(C(=O)/C=C/c2ccc(OC(=O)CCNC34CC5CC(CC(C5)C3)C4)c(OC)c2)C(=O)CCNC23CC4CC(CC(C4)C2)C3)ccc1OC(=O)CCNC12CC3CC(CC(C3)C1)C2` (stereo not given), which growth is on record?
A: 13.3% (inactive)

Q: Which growth does the source give for `CN(C)c1ccc(-c2nc3ncc(Br)cc3o2)cc1` here?
A: 90.2% (inactive)

Q: With `CCCc1n(Cc2ccc3ccccc3c2)cc[n+]1Cc1ccc2ccccc2c1` as the compound, how does the growth read?
A: -80.1% (active)

Q: How did the growth turn out when `N#Cc1c(-c2ccccc2)cc(-c2ccccc2)n(CCC(=O)O)c1=O` was run?
A: 58.9% (inactive)

Q: How did the growth turn out when `C=C1CCC2C3(C)COC(c4ccccc4)OC3CCC2(C)C1C/C=C1/C(=O)OCC1OC(C)=O` (stereo not given) was run?
A: 94.9% (inactive)

Q: How did the growth turn out when `O=C(CNC(=O)c1cccc2ccccc12)Nc1ccccc1Cc1ccccc1` was run?
A: 64.1% [5 µM] (inactive)

Q: With `COC(=O)C1=CCC(n2cnc3c(N)ncnc32)O1` (stereo not given) as the compound, how does the growth read?
A: 98.5% (inactive)

Q: Which growth does the source give for `O=C(NC1CCCCC1)c1ccc(Nc2ncnc3c2cnn3-c2ccccc2)cc1` here?
A: 8.76% (active)

Q: `COc1ccc(-c2cc(-c3cccnc3)nc3sc(C(=O)Nc4ccccc4)c(N)c23)cc1OC` was tested. Which growth did it give?
A: 69.7% (inactive)

Q: Which growth does the source give for `Clc1ccc(C2=NN(c3ccc(Cl)cc3)C(c3cccc(Nc4ccnc5cc(Cl)ccc45)c3)C2)cc1` (stereo not given) here?
A: 84.5% (inactive)

Q: With `CCCCN=C(N)c1ccc(OCCSCCOc2ccc(C(N)=NCCCC)cc2)cc1` as the compound, how does the growth read?
A: 58.7% (inactive)

Q: Which growth does the source give for `C/C(=C\CCc1ccoc1)CC/C=C(\C)CCCC1COC(=O)C1` (stereo not given) here?
A: 92.6% (inactive)

Q: Which growth does the source give for `Oc1c(Cl)cc(Oc2cc(Cl)c(O)c(CN3CCOCC3)c2)cc1CN1CCOCC1` here?
A: 96.6% (inactive)

Q: How did the growth turn out when `CCOC(=O)CCN(c1c(Cl)ssc1=O)C(C)C` was run?
A: 104% (inactive)

tested on: RXF 393 renal; experiment: as above; settings: 10 µM unless noted

Q: For `Cc1[nH]ccc2cc3nc4ccccc4c3cc12`, which growth is on record?
A: 17.5% (inactive)

Q: How did the growth turn out when `NS(=O)(=O)c1ccc(-n2ncc3c(N/N=C/c4ccccc4)ncnc32)cc1` was run?
A: -18.8% (active)

Q: How did the growth turn out when `O=C(C(=O)c1cc(Br)ccc1O)c1cc(Br)ccc1O` was run?
A: 65.7% (inactive)

Q: With `COc1ccc(-c2cnc(SCC(=O)Nc3ccc(-c4nc5ccccc5s4)cc3)n2-c2ccc(OC)cc2)cc1` as the compound, how does the growth read?
A: 121% (inactive)

Q: `N#CSCC1CC(O)(c2ccccc2)C(c2ccccc2)C(c2ccc(Cl)cc2)O1` (stereo not given) was tested. Which growth did it give?
A: -91.5% (active)

Q: For `OCc1n(Cc2ccc3ccccc3c2)cc[n+]1Cc1ccc2ccccc2c1`, which growth is on record?
A: 57.3% (inactive)

Q: `c1ccc(-c2nc(Nc3nccnn3)c3ccccc3n2)cc1` was tested. Which growth did it give?
A: 96.7% (inactive)

Q: Which growth does the source give for `CCOC(=O)/C=C1/SC(=Nc2ccc(C#N)cc2)N(Cc2ccco2)C1=O` here?
A: -23.9% (active)

Q: Which growth does the source give for `Cc1cnc2nc(-c3ccc(N(C)C)cc3)cn2c1` here?
A: 79.7% (inactive)

Q: For `COc1ccc2c(c1)c(CC(=O)[Se]C)c(C)n2C(=O)c1ccc(Cl)cc1`, which growth is on record?
A: 4.4% (active)

Q: For `COc1cc(/C=C/C(=O)C(C(=O)/C=C/c2ccc(OC(=O)CCNc3nnc(C)s3)c(OC)c2)C(=O)CCNc2nnc(C)s2)ccc1OC(=O)CCNc1nnc(C)s1`, which growth is on record?
A: -70.2% (active)

Q: For `O=C1C2C(C(=O)N1CC[Se][Se]CCN1C(=O)C3C(C1=O)[C@H]1C=C[C@@H]3C1)[C@H]1C=C[C@@H]2C1` (stereo not given in full), which growth is on record?
A: -89% (active)

Q: How did the growth turn out when `COc1ccc(OC)c(CCn2cncc2-c2c[nH]c3cc(Br)ccc23)c1` was run?
A: 51.9% (inactive)

Q: How did the growth turn out when `CN(C)c1ncnc2c1ncn2C1CCCCO1` (stereo not given) was run?
A: 114% (inactive)

Q: For `COc1ccc2c(c1)sc1nc(-c3ccc(Br)cc3)cn12`, which growth is on record?
A: 109% (inactive)

Q: `O=C(Nc1ccccc1OC(=O)c1ccccc1)c1ccccc1` was tested. Which growth did it give?
A: 121% (inactive)

Q: With `Cc1csc(C#Cc2cncc(O)c2)n1` as the compound, how does the growth read?
A: 69.9% (inactive)

Q: For `COc1ccc2nc(NC(=O)CN3CCn4c(nnc4C(F)(F)F)C3)sc2c1`, which growth is on record?
A: 91% (inactive)

Q: How did the growth turn out when `CCOC(=O)C(Br)=P(c1ccccc1)(c1ccccc1)c1ccccc1` was run?
A: 79.9% (inactive)

Q: For `C=CCN(/C=C/CN(CC=C)CC=C)CC=C`, which growth is on record?
A: 111% (inactive)

Q: Which growth does the source give for `O=C1NC(=S)S/C1=C\c1cc(Br)ccc1O` here?
A: 115% (inactive)

Q: `COc1ccc(C(=O)/C=C/c2cccc(Nc3ccnc4cc(Cl)ccc34)c2)cc1` was tested. Which growth did it give?
A: 41.7% (inactive)

Q: `CCCCCCCCCCOC(C)=O` was tested. Which growth did it give?
A: 112% (inactive)

Q: Which growth does the source give for `O=C1C(=O)c2c(nc3ccc(Cl)cn23)-c2ccccc21` here?
A: -100% (active)

Q: How did the growth turn out when `CC(=O)OCC(=O)[C@@]1(O)CC[C@H]2[C@@H]3CCC4=CC(=O)CC[C@]4(C)[C@@]3(F)[C@@H](O)C[C@@]21C` was run?
A: 129% (inactive)

Q: Which growth does the source give for `CCc1nn2c(-c3ccc(Cl)cc3C)c(-c3cc(OC)c(OC)c(OC)c3)nc2s1` here?
A: 85.2% (inactive)

Q: With `COc1cc(/C=C/C(=O)C(C(=O)/C=C/c2ccc(OC(=O)CCNC34CC5CC(CC(C5)C3)C4)c(OC)c2)C(=O)CCNC23CC4CC(CC(C4)C2)C3)ccc1OC(=O)CCNC12CC3CC(CC(C3)C1)C2` (stereo not given) as the compound, how does the growth read?
A: -68.8% (active)

Q: Which growth does the source give for `CN(C)c1ccc(-c2nc3ncc(Br)cc3o2)cc1` here?
A: 83.8% (inactive)

Q: With `CCCc1n(Cc2ccc3ccccc3c2)cc[n+]1Cc1ccc2ccccc2c1` as the compound, how does the growth read?
A: -30.4% (active)

Q: How did the growth turn out when `N#Cc1c(-c2ccccc2)cc(-c2ccccc2)n(CCC(=O)O)c1=O` was run?
A: 53% (inactive)

Q: `C=C1CCC2C3(C)COC(c4ccccc4)OC3CCC2(C)C1C/C=C1/C(=O)OCC1OC(C)=O` (stereo not given) was tested. Which growth did it give?
A: 41% (inactive)

Q: With `O=C(CNC(=O)c1cccc2ccccc12)Nc1ccccc1Cc1ccccc1` as the compound, how does the growth read?
A: 47.2% [5 µM] (inactive)

Q: For `COC(=O)C1=CCC(n2cnc3c(N)ncnc32)O1` (stereo not given), which growth is on record?
A: -7.73% (active)

Q: Which growth does the source give for `O=C(NC1CCCCC1)c1ccc(Nc2ncnc3c2cnn3-c2ccccc2)cc1` here?
A: 62.2% (inactive)

Q: For `COc1ccc(-c2cc(-c3cccnc3)nc3sc(C(=O)Nc4ccccc4)c(N)c23)cc1OC`, which growth is on record?
A: 76% (inactive)

Q: `Clc1ccc(C2=NN(c3ccc(Cl)cc3)C(c3cccc(Nc4ccnc5cc(Cl)ccc45)c3)C2)cc1` (stereo not given) was tested. Which growth did it give?
A: 82.5% (inactive)

Q: With `CCCCN=C(N)c1ccc(OCCSCCOc2ccc(C(N)=NCCCC)cc2)cc1` as the compound, how does the growth read?
A: 92.6% (inactive)

Q: How did the growth turn out when `C/C(=C\CCc1ccoc1)CC/C=C(\C)CCCC1COC(=O)C1` (stereo not given) was run?
A: 99.1% (inactive)

Q: With `Oc1c(Cl)cc(Oc2cc(Cl)c(O)c(CN3CCOCC3)c2)cc1CN1CCOCC1` as the compound, how does the growth read?
A: 104% (inactive)

Q: For `CCOC(=O)CCN(c1c(Cl)ssc1=O)C(C)C`, which growth is on record?
A: 87.8% (inactive)
